Only some compounds are listed: those with a hit (about 19% of all), similar ones and a draw of the others.
DT40 TDP1 CPT: DT40-hTDP1 cell growth loss with CPT; chicken DT40 Tdp1-/-;hTDP1 cells + 20 nM CPT, ATP luminescence, 48 h; Potency, µM (top dose mostly 46.2 µM), for inactives: at the highest dose activity change, negative = growth inhibition, most hits filed as inhibitors; 420,000 compounds, 12% hits; also: potency is read from the fitted curve at half-maximal effect; nearly all actives have a fitted effect of over 55% in size
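Chicken DT40 Tdp1-/- cells stably complemented with human TDP1 were seeded at 400 cells/well in medium containing 20 nM camptothecin, exposed to pin-transferred compounds, and grown at 37 °C for at least 48 hr. Viability was read as ATP luminescence.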
TDP1 cell noCPT: qHTS for Inhibitors of human tyrosyl-DNA phosphodiesterase 1 (TDP1): qHTS in cells in absence of CPT; DT40 Tdp1-/- hTDP1 cells, no CPT, ATP luminescence, 48 h; Potency, µM (doses to about 46.2 µM), for the others: at the highest dose activity change, negative = growth inhibition, actives largely listed as inhibitors; 420,000 compounds, 15% hits; also: potency is read from the fitted curve at half-maximal effect; nearly all actives have a fitted effect of over 55% in size
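Chicken DT40 Tdp1-/- cells complemented with human TDP1, screened without camptothecin (DMSO vehicle only), 400 cells/well. Compounds pin-transferred, cells incubated at 37 °C for at least 48 hr. Growth read as ATP-dependent luminescence (CellTiter-Glo, 30 min at RT).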
HT1080 IDH1KD tx: HT-1080 IDH1 knockdown cell toxicity (counter line). HT-1080 IDH1 knockdown viability, ATP luminescence, 48 h. Potency, µM (series often up to 46.1 µM), inactives show top-dose activity, negative = toxicity, actives largely listed as cytotoxic. 360,000 compounds, 2% hits;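 also: potency is read from the fitted curve at half-maximal effect; 0% = DMSO wells and -100% = cell-free medium wells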
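IDH1KD HT-1080 cells, 750/well, RPMI + 5% FBS; compound pinned after 2 h settling; 48 h, 37 °C; CellTiter-Glo luminescence; % activity normalised to DMSO and no-cell wells; curves fitted, classed by r2 and efficacy.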
HT1080-NT tox: kills 2HG-producing HT-1080-NT fibrosarcoma cells. HT-1080-NT fibrosarcoma viability, CellTiter-Glo ATP luminescence, 48 h. Potency, µM (series often up to 46.1 µM), for inactives: at the highest dose activity, negative = less viability, hits mostly cytotoxic. 360,000 compounds, 1.6% hits. AID 686970;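 also: NT is the 2HG producing partner of a matched IDH1 knockdown line; potency is read from the fitted curve at half-maximal effect; 0% = DMSO-treated cells and -100% = media-only wells without cells; nearly all actives have a fitted effect of over 55% in size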
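Read-out is CellTiter-Glo luminescence after 10 minutes at room temperature, following 48 hours' compound treatment of HT-1080-NT cells (750 cells/well, RPMI, 5% FBS, 37 degrees C).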
IL-1B inflam inh: inflammasome signaling inhibition, IL-1 beta readout | THP-1 LPS/ATP IL-1B secretion, AlphaLISA, 16 h; stronger effect = lower value | activity change, % at 57.5 µM | 360,000 compounds, 4.7% hits; in the data active = activity change below about -50%; inconclusive = mostly about -30% to -49%
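THP-1 cells pretreated 1 hr with compounds (up to 57.5 uM final), then stimulated with LPS (250 ng/mL final) plus ATP (1.25 mM final); secreted IL-1B measured by AlphaLISA after 16 hr, decreased signal indicating inhibition.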
uPA surface inh: cell surface uPA generation inhibition. AID 540303. Potency, µM (doses to about 38.3 µM), inactives show top-dose activity change, negative = inhibition, most hits filed as inhibitors. cell surface uPA generation assay, qHTS. 330,000 compounds, 0.31% hits; active = well fitted inhibition curve with a large enough effect; inconclusive = small, poorly fitted or top-dose-only effect; inactive = no such curve, though single readings can be large or run the other way; tested in mouse RAW 264.7 cells; also: potency is read from the fitted curve at half-maximal effect; nearly all actives have a fitted effect of over 55% in size
An asterisk follows results filed as active; ? = inconclusive; . = not tested or not shown. Unless noted, calls follow the shape of the dose curve; as a rule, active = well fitted curve in the direction sought with a large enough effect; inconclusive = small, poorly fitted or top-dose-only effect, or another doubt; inactive = no such curve, though single readings can be large; an effect the other way counts as inactive or inconclusive. Unless noted, % is scaled to controls: 0 for no effect and ±100 for the full control effect.

SMILES	DT40 TDP1 CPT	TDP1 cell noCPT	HT1080 IDH1KD tx	HT1080-NT tox	IL-1B inflam inh	uPA surface inh
C/C(=N\Nc1ccc(S(N)(=O)=O)cc1[N+](=O)[O-])c1ccc2c(c1)OCO2	-28.4%	14.6µM*	?	?	37.5	-12.2%
COc1ccc(CN2CCNC(=O)C2CC(=O)N(C)Cc2nc(C)cs2)c(OC)c1 (configuration not stated)	0.9%	8.9%	0.6%	0.2%	0.0	11.8%
Cc1nc([N+](=O)[O-])c(Br)n1CC(=O)c1ccc(Cl)cc1	8.2µM*	7.31µM*	18.4µM*	?	-116.3*	-14.0%
COc1ccc(NC(=O)CSc2nc3c(oc4ccccc43)c(=O)n2Cc2ccco2)cc1Cl	?	20.6µM*	.	.	.	.
CCOc1ccc(C(=O)Nc2ccc(Cc3ccncc3)cc2)cc1Br	-14.7%	-24.5%	?	-17.0%	-89.5*	1.3%
Cc1cccn2c(=O)c3cc(C#N)c(=NC(=O)c4ccco4)n(Cc4ccco4)c3nc12	-7.2%	?	?	7.9%	43.9	3.9%
O=C(NCc1ccc(F)cc1)c1cnc(-c2ccccn2)nc1C(F)(F)F	-10.5%	-10.1%	-4.8%	-1.3%	-1.4	-0.5%
COc1ccccc1NC(=O)c1sc2nc3c(c(C(F)(F)F)c2c1N)CN(C(C)=O)CC3	?	-27.1%	.	.	.	.
C=CCN1C=C2C(=O)C(C)(OC(=O)c3cnc4ccccc4n3)C(=O)C=C2C=C1/C=C/COC (configuration not stated)	?	16.4µM*	-7.1%	-11.4%	-2.2	-23.1%
Oc1ccc(C[C@H]2CNCCN2CC2CCCCC2)cc1	?	16.4µM*	-12.1%	-0.7%	-9.2	-15.0%
COc1cc(C2CC(=O)c3c([nH]c(C(=O)OCc4ccc(C)cc4)c3C)C2)cc(OC)c1OC (configuration not stated)	1.46µM*	0.92µM*	.	.	.	.
CC(C)c1ccc(NC(=S)Nc2ccc(OC(F)(F)F)cc2)cc1	18.4µM*	23.1µM*	8.0%	0.0%	-7.3	3.9%
C=CCN1c2ccccc2C(=O)CS1(=O)=O	1.6%	?	-3.6%	12.9%	0.0	-3.1%
CCC(CO)Oc1cc(NCc2cccc(C)c2)c2ncn(C(C)C)c2c1 (configuration not stated)	20.6µM*	?	-3.0%	9.4%	18.4	5.8%
O=C(COc1ccccc1)Nc1ccc(N2CCN(C(=O)c3ccco3)CC2)cc1	-0.3%	-27.1%	13.3%	25.7%	-2.7	3.7%
Cc1cc(Nc2cccc([N+](=O)[O-])c2)c2cccc(C)c2n1	?	20.6µM*	-28.4%	?	-95.5*	-3.3%
CCCCn1cnc2c(c(CC#N)nn2-c2ccccc2)c1=N	-3.6%	0.0%	2.9%	0.0%	-11.4	-23.7%
C[C@H]1O[C@@H](n2cc(F)c(=O)[nH]c2=O)[C@H](O)[C@@H]1O	?	?	-25.2%	-13.7%	5.9	?
CCN(CC)S(=O)(=O)c1ccc(N2CCOCC2)c(NC(=O)c2ccco2)c1	?	?	-5.6%	-4.8%	14.9	-0.5%
C/C(=N\NC(=O)Cc1cccn1C)c1ccc2ccccc2c1	?	?	-14.6%	-14.6%	-61.4*	1.8%
CCC(=O)Nc1cccc(NC(=S)NC(=O)c2ccc(Cl)cc2Cl)c1	?	?	-10.8%	-16.8%	-22.2	-9.9%
O=C(CC(=O)NCCc1ccccc1)NCCc1ccccc1	19.0%	-14.8%	1.7%	2.7%	18.6	1.6%

From PubChem
